Measured values as given in PubChem BioAssay AID1347076 (National Center for Advancing Translational Sciences (NCATS), 2019).
Several values for one entry are separate records, joined by “and”; a condition that tells them apart may be missing. Equal entries are not always repeated. Hit rate of the full screen: of about 400,000 compounds, about 13,000 (3.2%) were called active. Roughly 18% stayed inconclusive and do not appear here. The sample holds actives, similar compounds and a random draw of the others, so the mix is not that of the screen. The call rests on the fitted dose curve; in most records, active means well fitted cell-killing curve with a large enough effect; inconclusive means small, poorly fitted or top-dose-only effect, or effect the other way; inactive means flat fitted curve, though single readings scatter.

Experiment: qHTS assay for MDR1-selective chemotherapeutics: Primary screen using the drug-selected MDR subline cells KB-V1; further: nearly all actives have a fitted effect of over 60% in size
Conditions: KB-V1 MDR cells viability, CellTiter-Glo, 72 h; series mostly up to 46.1 µM; activity change, negative = cytotoxicity: at the top concentration
In short: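 Cytotoxicity toward P-gp-expressing KB-V1 cells was determined as loss of CellTiter-Glo luminescence after 72 h at 37 degrees C. Compounds were tested in quantitative HTS format across a concentration range, with curves fitted to normalized data.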
On the % scale 0 is the no-effect control and ±100 the full control effect; potency means the concentration at half of the fitted maximal effect.

Structure (SMILES)	activity change, negative = cytotoxicity	Potency
CC(C)c1cccc(C(C)C)c1Nc1cn[nH]c1	13.2% (inactive)	–
OC[C@@H]1CN(Cc2ccc(Cl)cc2)C[C@H](n2cnc3c(NCc4ccncc4)ncnc32)O1	7.29% (inactive)	–
CC(C)OCCCn1c(SCC(=O)c2ccccc2)nc2c(sc3ccccc32)c1=O	-4.17% (inactive)	–
COc1ccc2cc(C(=O)O)n(CC(=O)c3ccccc3)c2c1	8.89% (inactive)	–
COc1cccc(NC(=O)C2(C)CCN2C(=O)CCC2CCCC2)c1 (stereo unspecified)	-2.07% (inactive)	–
O=C(C1CCCO1)N1CCN(C(=O)C23CC4CC(CC(C4)C2)C3)CC1 (stereo unspecified)	18.8% (inactive)	–
O=C(COC(=O)c1ccccc1O)NCc1ccco1	27.6% (inactive)	–
CCOc1cc(-c2nnc(SCC(=O)NC3CCCC3)nc2-c2ccc(OC)c(OCC)c2)ccc1OC	3.85% (inactive)	–
CC(=C/c1ccccc1)/C=N/NC(=O)c1cc(C)oc1C	–	14.6 µM (active)
Fc1ccc(N2CCN(Cc3cnc(Oc4ccc(Br)cc4)s3)CC2)cc1	0% (inactive)	–
O=C(NC(=O)c1ccccc1)Nc1ccccc1O	13.8% (inactive)	–
NC(CSC(c1ccccc1)(c1ccccc1)c1ccc(-c2ccccc2)cc1)C(=O)O (stereo unspecified)	-3.77% (inactive)	–
COc1cccc(-c2nnc(SCC(=O)N3CCC(C)CC3)o2)c1	5.37% (inactive)	–
CCCCCCCCN1C(=O)[C@H](CC(=O)NCC23CC4CC(CC(C4)C2)C3)C[C@@]2(C(=O)OC)CCCCC=C12	-1.91% (inactive)	–
COc1ccc(C(=O)NC2CC2)cc1OC1CCN(Cc2ccc(SC)cc2)CC1	-8.65% (inactive)	–
Cc1ccc(S(=O)(=O)N(c2cccc(C)c2)C2CCS(=O)(=O)C2)cc1 (stereo unspecified)	–	16.4 µM (active)
CCCC(=O)Nc1ccc(Cl)c(NC(=O)c2ccc(Br)o2)c1	–	20.6 µM (active)
CCNS(=O)(=O)c1ccc(CCC(=O)N2CCN(c3cc(Cl)ccc3C)CC2)cc1	–	14.6 µM (active)
COc1cc(Cl)c(C)cc1Nc1nnc(-n2nc(C)cc2C)c2ccccc12	-12.2% (inactive)	–
O=C(CCCn1c(SCC(=O)c2ccc(F)cc2)nc2ccccc2c1=O)NCc1ccco1	–	5.8 µM (active)
Cn1cc(S(=O)(=O)N2CCCCCC2)cc1C(=O)N1CCN(c2ccc(F)cc2)CC1	-10.1% (inactive)	–
Cc1ccc(C(=O)CSc2nc(-c3ccccc3)nc3c2CCCC3)c(C)c1	0% (inactive)	–
O=C(NC1CCCC1)C(c1ccc(Cl)cc1)N(C(=O)c1csnn1)C1CC1 (stereo unspecified)	-1.08% (inactive)	–
O=C(NNS(=O)(=O)c1ccc(F)cc1)c1ccc([N+](=O)[O-])cc1Cl	-24.7% (inactive)	–

Structure (SMILES)	activity change, negative = cytotoxicity	Potency
c1ccc2c(c1)nnn2-c1ccncc1	0.884% (inactive)	–
Clc1ccc(CN2CCCCCC2)cc1Cl	-11.5% (inactive)	–
O=C(Cn1c(=O)nc(-c2ccccc2)c2cc(Cl)ccc21)NCc1ccc(Cl)cc1	15.8% (inactive)	–
CCCS(=O)(=O)NC(=O)C1(C)CCCN(C(=O)c2cccs2)C1 (stereo unspecified)	1.76% (inactive)	–
CC(=O)c1nn(-c2ccccc2)c(=Nc2ccccc2)cc1C	0.939% (inactive)	–
COc1cc(F)ccc1-c1cc(C(=O)NCC2CCCCC2)[nH]n1	5.34% (inactive)	–
CCCC(=O)N1CCC1(C)C(=O)NS(=O)(=O)c1ccc(Cl)cc1 (stereo unspecified)	3.14% (inactive)	–
COc1cc(C(=O)Nc2ccc(OCc3cc(=O)n4cc(C)sc4n3)cc2)cc(OC)c1OC	28% (inactive)	–
COc1c(C)cc(C(O)c2ncc(-c3cccc(C(F)(F)F)c3)[nH]2)cc1C (stereo unspecified)	-11% (inactive)	–
C[C@H](O)[C@@H]1C(=O)N2CCc3c([nH]c4ccccc34)[C@@H]2C[C@@H]1N(C)C(=O)Nc1ccc(F)cc1	0.0676% (inactive)	–
C=CCNC(=O)CSc1nc2scc(-c3ccco3)c2c(=O)n1CC=C	-16.8% (inactive)	–
CC(C)(C)C1CCC(=O)N2CCC[C@]2(c2ccccc2)C1 (stereo partly specified)	46.7% (inactive)	–
Cn1c(Nc2ccc(F)cc2)nc2cc(-c3ccsc3)sc2c1=O	3.2% (inactive)	–
COC(=O)c1c(NC(=O)CN(c2ccc(C)c(C)c2)S(C)(=O)=O)sc2c1CCCC2	14.3% (inactive)	–
COc1ccc(CCNC(=O)C(=O)NCC2CCCN2S(=O)(=O)c2cccs2)cc1OC (stereo unspecified)	-25.2% (inactive)	–
C#C[C@]1(O)CC[C@H]2[C@@H]3CCC4=CC(=O)CC[C@@H]4[C@H]3CC[C@@]21CC	–	13 µM (active) and 7.31 µM (active)
CCc1ccccc1NC(=O)c1ccc2nc(CCc3ccccc3)oc2c1	11% (inactive)	–
C=CCn1c2c(c3ccccc31)CCC2	0.716% (inactive)	–
OC[C@@H]1CN(C2CCCC2)C[C@H](n2cnc3c(NC4CCC4)ncnc32)O1	19.1% (inactive)	–
O=C(NCc1ccc(F)cc1)c1cc(C2CCCCN2C(=O)C2CCCCC2)on1 (stereo unspecified)	-3.92% (inactive)	–
CCCCCc1c(-c2ccc(OC)c(OC)c2)ncn1CCc1ccccc1OC	–	14.6 µM (active)
Oc1ccc(-c2nc3ccccc3nc2-c2ccc(O)cc2O)c(O)c1	8.6% (inactive)	–
Cc1ccc(NC(=O)C2CCCN2C(=O)OCc2ccccc2)cc1C (stereo unspecified)	-4.42% (inactive)	–
Oc1c(CN2CCN(c3ccc(F)cc3)CC2)cc(Cl)c2cccnc12	–	5.17 µM (active)

Structure (SMILES)	activity change, negative = cytotoxicity	Potency
COC(=O)c1cc(NC(=O)c2cc(C(C)(C)C)nn2Cc2cccc(C)c2)ccc1N1CCOCC1	–	8.2 µM (active)
CCOc1ccc2nc(N3CCCN(C(=O)Nc4ccccc4C)CC3)c(C#N)cc2c1	–	18.4 µM (active)
Cc1nc(SCC(=O)N2CCc3ccccc3C2)c2c(C)c(C)sc2n1	–	18.4 µM (active)
O=C(c1ccc(S(=O)(=O)c2ccccc2)cc1)N1CCCCCC1	1.57% (inactive)	–
COCCn1c(CN(Cc2ccccc2)Cc2ccccc2)nc2c1c(=O)n(C)c(=O)n2C	-15.9% (inactive)	–
CCN(C(=O)Nc1cccc2ccccc12)c1ccccc1	-1.11% (inactive)	–
CC(C)(C)OC(=O)NNc1c2ccccc2nc2ccccc12	–	9.2 µM (active)
COc1cc(NC(=O)c2ccccc2NS(=O)(=O)c2ccc(Cl)s2)cc(OC)c1	–	10.3 µM (active)
COc1ccc(NC(=O)C2(C)Cc3c(-c4cccc(NC(C)=O)c4)ccnc3O2)cc1 (stereo unspecified)	0% (inactive)	–
COc1cccc(OCCn2c(-c3ccc(Br)cc3)nc3ccccc3c2=O)c1	3.93% (inactive)	–
Cc1ccc(NC(=S)NC(=O)/C=C/c2ccc(Cl)cc2)cc1	4.47% (inactive)	–
COc1ccc(NC(=O)Cn2c(=O)cc(C)c3c(C)nn(-c4cccc(Cl)c4C)c32)cc1OC	4.25% (inactive)	–
COc1ccccc1-c1n[nH]nc1C1=CC(=O)CC(C)(C)C1	9.54% (inactive)	–
Cc1ccc(CN(C)C[C@@H]2OCc3cnnn3CCCC(=O)N([C@@H](C)CO)C[C@H]2C)cc1	16.2% (inactive)	–
CN(c1ccccc1)S(=O)(=O)c1cccc(NC(=O)Cc2ccc(Cl)cc2)c1	–	5.8 µM (active)
COc1ccc(C)cc1NC(=O)NCc1ccccn1	0% (inactive)	–
CCc1ccc(NC(=O)Cn2nc(C)c([N+](=O)[O-])c2C)cc1	3% (inactive)	–
Nc1cc(C(F)(F)F)ccc1N1CCOCC1	–	20.6 µM (active)
COC(=O)c1cc(Oc2ccc(S(=O)(=O)N3CCOCC3)cc2[N+](=O)[O-])cc(C(=O)OC)c1	1.19% (inactive)	–
OC(Cc1ccc2ccccc2n1)c1ccc(Cl)c(Cl)c1 (stereo unspecified)	1.97% (inactive)	–
CNC(=S)N/N=C/c1cn(Cc2ccc(C)cc2)c2ccccc12	–	16.4 µM (active)
CC(C)(C)OC(=O)N1CCN(C(=O)c2[nH]c(C(F)(F)F)nc2-c2ccccc2)CC1	-14.6% (inactive)	–
CN(C1CCS(=O)(=O)C1)S(=O)(=O)c1ccc2ccccc2c1 (stereo unspecified)	-7.48% (inactive)	–
O=C(CN1CCN(c2nc(-c3ccccc3)cs2)CC1)NCc1ccc2c(c1)OCO2	-8.12% (inactive)	–

Structure (SMILES)	activity change, negative = cytotoxicity	Potency
C/C(=N\NC(=O)CNc1cccc2ccccc12)c1ccc(Br)s1	-2.25% (inactive)	–
Cc1nn(-c2ccccn2)c2c1C(c1ccncc1)C1=C(CC(C)(C)CC1=O)N2 (stereo unspecified)	-6.62% (inactive)	–
CCOc1ccc(CCN2C(=S)N([C@@H](CC(C)C)CN3CCC[C@@H]3CN3C(=S)NC[C@@H]3Cc3ccc(O)cc3)C[C@@H]2Cc2ccc(O)cc2)cc1	-23.8% (inactive)	–
O=C(Cc1cccs1)Nc1cccc(-c2nc3ccccc3[nH]2)c1	–	16.4 µM (active)
O=C(NCC1COc2ccccc2O1)C1(c2ccccc2)CCCC1 (stereo unspecified)	0% (inactive)	–
COCCNc1ncnc2c1ncn2[C@H]1CN(CCN2CCOCC2)C[C@@H](CO)O1	3.73% (inactive)	–
CC(=O)c1cccc(-c2cnc3c(NC=O)cc(-c4ccc(N(C)C)cc4)cn23)c1	–	18.4 µM (active)
COc1ccc(OCCNC(=O)c2cc(C3CC3)nc3c2cnn3C(C)C)cc1	–	8.2 µM (active)
O=C(NCCCN1CCOCC1)c1cc2c(s1)CCC2	13.1% (inactive)	–
CC(C)(C)c1ccc(C(=O)NCc2ccco2)cc1	0% (inactive)	–
O=C(NC1CCCCC1)c1cc(C2CC2)on1	9.07% (inactive)	–
O=C(CSc1ncc(-c2ccccc2)[nH]1)Nc1ccc(F)cc1F	-13.2% (inactive)	–
O=C(CCNC(=O)c1ccccc1)Nc1nc2ccccc2s1	-7.25% (inactive)	–
CCCCCc1c(C)nc(N2CCN(Cc3ccc4c(c3)OCO4)CC2)[nH]c1=O	8.37% (inactive)	–
O=C(CSc1nc2ccccc2o1)N1CCN(c2ccccc2)CC1	2.2% (inactive)	–
COc1cccc(NC(=O)CSc2nnc(-c3cccnc3)o2)c1	-1.74% (inactive)	–
CN(Cc1c(F)cccc1Cl)C(=O)COC(=O)Cn1cnc2ccccc2c1=O	-0.17% (inactive)	–
O=C(NCc1nnnn1-c1ccc(Cl)cc1)c1ccc2c(c1)OCO2	-9.69% (inactive)	–
CSCCC(NC(=O)COc1ccccc1)C(=O)N(C)CC(=O)Nc1ccc(C)cc1 (stereo unspecified)	–	16.4 µM (active)
O=C(NCCN1CCOCC1)c1ccc2c(c1)N(Cc1ccc(Cl)cc1)CCS2	2.02% (inactive)	–
Cc1nn(-c2ccc(F)cc2)c(-n2cccc2)c1C(=O)N1CCN(c2ccccc2)CC1	–	20.6 µM (active)
Cc1ccc(NC(=O)CSc2nc(CSc3ccc(C)cc3)cc(=O)[nH]2)cc1	-17.7% (inactive)	–
COCCNC(=O)CSc1nc(N)c(NC(=O)c2ccco2)c(=O)[nH]1	-3.82% (inactive)	–
CC(C)OC(=O)c1ccc(NCc2cc(O)ccc2O)cc1Cl	-6.71% (inactive)	–
